# Source: PubChem BioAssay
# DRD3 agonist – D3 dopamine receptor (human) agonism. P35462. D3R DiscoveRx beta-arrestin cells, luminescence, 90 min. max activation, %. hit rate 0.58% among 410,000. AID 652048; in the data active = max activation above about 30%; note: 0% is about no effect
#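 Agonist mode: compounds and dopamine controls were applied to plated cells for 90 min at 37 degrees C after an overnight attachment at 1500 cells/well. Luminescent read-out followed 30 - 60 minutes at room temperature with DiscoveRx detection reagent.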
# mIDH1 inhibitor – human IDH1 R132H inhibition; O75874; IDH1-R132H enzyme, NADPH consumption, diaphorase/resazurin fluorescence; Potency, µM (doses to about 76.6 µM), for the others: at the highest dose activity change, negative = inhibition, most hits filed as inhibitors; hit rate 0.093% among 390,000; AID 602179; note: potency is the fitted concentration of half-maximal effect; % is set by controls: 0 for no effect and ±100 for the full control effect; nearly all actives have a fitted effect of over 65% in size
#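 IDH1-R132H (0.5 ug/mL dispensed) in pH 7.5 Tris buffer was preincubated 30 min with compound, then given a substrate mix of 0.016 mM NADPH and 2 mM alpha-KG for 80 min at room temperature; remaining NADPH was read by diaphorase/resazurin fluorescence.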
# DRD3 antagonist – D3 dopamine receptor (human) antagonism; P35462; D3R cells, DiscoveRx beta-arrestin luminescence, antagonist mode; hits give low values; max response, negative = inhibition, %; hit rate 2.5% among 360,000; AID 652054; in the data active = max response below about -50%; inconclusive = no clear call, values can overlap the other calls; note: % is set by controls: 0 for no effect and ±100 for the full control effect
#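 Cells plated overnight at 1500 cells/well, then exposed to library compounds with dopamine controls for 90 minutes at 37 degrees C. DiscoveRx reagent added for 30–60 minutes at room temperature; luminescence read, quantitative HTS format.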
# B2AR arrestin – agonists driving beta-arrestin recruitment to human beta2-adrenergic receptor | beta-arrestin recruitment to beta2AR, cell-based reporter | Potency, µM (top dose mostly 46.1 µM), inactives show at the highest dose activation, usual class: activators | hit rate 0.02% among 330,000;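 note: potency is the fitted concentration of half-maximal effect; 0% = DMSO controls and full agonism = EC100 isoproterenol or metaproterenol; nearly all actives have a fitted effect of over 65% in size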
# Target sequence (P07550 whole entry, looked up): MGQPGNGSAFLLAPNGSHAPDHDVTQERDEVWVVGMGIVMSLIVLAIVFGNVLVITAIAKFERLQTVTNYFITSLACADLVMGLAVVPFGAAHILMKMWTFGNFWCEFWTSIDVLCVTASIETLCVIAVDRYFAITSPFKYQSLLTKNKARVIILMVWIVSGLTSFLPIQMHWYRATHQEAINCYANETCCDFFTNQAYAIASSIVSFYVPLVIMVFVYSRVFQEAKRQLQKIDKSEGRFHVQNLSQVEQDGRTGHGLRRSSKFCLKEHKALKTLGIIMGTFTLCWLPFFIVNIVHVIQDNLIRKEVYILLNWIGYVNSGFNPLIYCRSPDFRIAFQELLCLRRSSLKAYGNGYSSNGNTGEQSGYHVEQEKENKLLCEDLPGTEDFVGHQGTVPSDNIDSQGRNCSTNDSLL
# a7 integrin act – activates integrin-mediated alleviation for muscular dystrophy; alpha7betagal myoblasts, beta-gal FDG fluorescence, 48 h; Potency, µM (top dose mostly 38.3 µM), without a hit: at the top dose activation, hits mostly activators; hit rate 0.064% among 350,000; AID 624291;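 note: potency is the fitted concentration of half-maximal effect; 100% = response of the positive control SU9516; nearly all actives have a fitted effect of over 60% in size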
#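 Alpha7betagal+/- myoblasts (passage 13) were plated 16-24 hr, then exposed to compounds (1:260 dilution of DMSO stock) for 48 hours at 37C. After MPER lysis, β-galactosidase reporter activity was read as FDG fluorescence (ex 480/em 540) after 30 minutes.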
# Numbers without * were called inactive; ? = inconclusive; nt = no result shown; ! = not active in a repeat; [ ] = another dose, or the depositor's remark. Rows were chosen to be rich in hits. Some 2.9% of all compounds tested hit in one or more screens of this group. Unless noted, calls come from the whole dose curve; as a rule, active = well fitted curve in the direction sought with a large enough effect; inconclusive = small, poorly fitted or top-dose-only effect, or another doubt; inactive = no such curve, though single readings can be large; an effect the other way counts as inactive or inconclusive.
SMILES,DRD3 agonist,mIDH1 inhibitor,DRD3 antagonist,B2AR arrestin,a7 integrin act
O=C(Oc1c(-c2ccccc2)c(=O)n2c3c(cccc13)CC2)c1ccc(Cl)cc1,13,0%,34,0%,4%
Cc1ccc2c(c1)[C@@H]1CN(C)CC[C@@H]1N2S(=O)(=O)c1ccc([N+](=O)[O-])cc1,-14,8%,-107*,0%,-27%
NC(=O)[C@@H]1C[C@]2(NC(=O)NC2=O)c2cc(F)ccc2O1,-1,nt,nt,nt,nt
CCCc1[nH]nc2c1C(c1ccc(OC)c(Cn3nnc4ccccc43)c1)C(C#N)=C(N)O2 (configuration not stated),-10,-8%,5,nt,-17%
CSc1nc(NCC(C)C)c2c3c(sc2n1)CN(C)CC3,-11,3%,-72*,1%,-31%
COc1cccc(CN2CCCC(C(=O)N3CCCCC3)C2)c1OC (configuration not stated),-6,15%,-61*,0%,22%
COc1ccc(/C(C)=N\Nc2nc(-c3ccc(Cl)cc3)cc(C(F)(F)F)n2)cc1OC,45*,0%,34,-1%,12%
C=Cc1c(C)c2cc3[nH]c(cc4nc(cc5nc(cc1[nH]2)C(C)=C5CCC(=O)O)C(CCC(=O)O)=C4C)c(C)c3C=C,36*!,?,4,0%,24%
O=C(NCc1ccccc1F)c1cccc(NC(=O)N2CCSc3ncccc32)c1,0,14%,nt,nt,nt
O=C(c1cccnc1)N1CCN(Cc2cccc(Br)c2)CC1,-20,8%,-27,0%,16%
Cc1cc(C)n(-c2ccc(C(=O)N3CCN(S(=O)(=O)c4ccc(Cl)cc4)CC3)cc2)n1,-2,2%,9,0%,-8%
C#C[C@]1(OC(C)=O)CC[C@H]2[C@@H]3CCC4=C/C(=N/O)CC[C@@H]4[C@H]3CC[C@@]21CC,37*,nt,nt,nt,nt
CCC(Cn1nnc2ccccc2c1=O)NC(=O)Nc1cc(OC)cc(OC)c1 (configuration not stated),-8,-5%,nt,nt,nt
CC1=NOC(=O)/C1=C\c1ccc(-c2cc(Cl)ccc2Cl)o1,-6,8%,-63*,0%,21%
COc1ccc(C(CNC(=O)c2cc3ccccc3o2)N2CCCC2)cc1 (configuration not stated),-30,-6%,-84*,4%,0%
CCCCNc1c(-c2ccc(OC)c(SC3CCCCC3)c2)nc2cc(C)ccn12,10,-2%,56,-1%,-40%
O=C(Cc1ccc([N+](=O)[O-])cc1)N1CCN=C1SCc1ccccc1,2,6%,3,-2%,13%
CN(C)c1c([N+](=O)[O-])cc2[nH]c(=O)[nH]c2c1[N+](=O)[O-],-16,4%,-69*,0%,3%
CCOC(=O)c1c(C)n(C)c2ccc(OC)c(NC(=O)CCN3CCC(Cc4ccccc4)CC3)c12,-21,-4%,-120*,0%,-31%
Cc1cccc(NC(=O)c2ccc3c(c2)OCCO3)c1,-1,10%,-4,0%,7%
Cc1cc(NS(=O)(=O)c2ccc(NC(=S)NC(=O)c3cccnc3)cc2)no1,-15,6%,-51*,0%,2%
O=C1CCCN1c1ccc(CNS(=O)(=O)c2ccc(F)cc2)cc1,0,4%,-57*,-1%,44%
O=C(CSc1nc2c([nH]c3ccccc32)c(=O)n1-c1cccc(C(F)(F)F)c1)N1CCc2ccccc21,5,-4%,nt,nt,nt
COc1ccc(NC(=O)/C(Cl)=C(/Cl)S(=O)Cc2ccc(Cl)cc2)cn1 (configuration not stated),-33,5%,-116*,0%,-50%
C=CCN1CCCC1CNC(=O)c1cc2[nH]nnc2cc1OC (configuration not stated),-86,14%,-81*,0%,nt
SMILES,DRD3 agonist,mIDH1 inhibitor,DRD3 antagonist,B2AR arrestin,a7 integrin act
CCCCn1nnnc1C(c1cccs1)N1CCN(C/C=C/c2ccccc2)CC1 (configuration not stated),-16,nt,?,nt,nt
CC1CNC(=S)N(c2ccc(F)cc2)C1=O (configuration not stated),-5,8%,-12,nt,14%
O=C(CNC(=O)c1ccco1)OCC(=O)c1ccc([N+](=O)[O-])cc1,32*,-8%,-2,3%,0%
CN(C)CCOc1ccccc1Cc1ccccc1,-82,-10%,-75*,0%,nt
C=CCOc1nc2c(c(=O)n(C)c(=O)n2C)n1Cc1ccccc1Cl,36*,4%,15,0%,-56%
O=C(COC(=O)Cc1n[nH]c(=O)c2ccccc12)NNC(=O)c1ccc(Cl)cc1,-26,3%,-131*,0%,-8%
CCC(C)[C@H]1CNC(=O)C(=O)N1CCCc1cc(OC)c(OC)c(OC)c1 (some centres not stated),8,2%,6,0%,-8%
O=C1Nc2ccccc2/C1=N/N=C/c1cccc(O)c1,5,-10%,-9,0%,-25%
NC[C@@H]1O[C@H](O[C@H]2[C@@H](O)[C@H](O[C@@H]3[C@@H](O)[C@H](N)C[C@H](N)[C@H]3O[C@H]3O[C@H](CN)[C@@H](O)[C@H](O)[C@H]3N)O[C@@H]2CO)[C@H](N)[C@@H](O)[C@@H]1O,-2,nt,nt,nt,nt
O=[N+]([O-])c1cccnc1S(=O)(=O)c1ccccc1,-9,1%,-74*,0%,-62%
COc1cc(NC(=O)CC2C(=O)N(c3cccc(C)c3)C(=O)N2Cc2cccs2)cc(OC)c1 (configuration not stated),5,2%,nt,nt,nt
COCCCNC(=O)c1ccc(-c2nc(CS(=O)(=O)c3ccc(C)cc3)c(C)o2)cc1,-8,7%,nt,nt,nt
Cc1ccc(C)c(/C=C/C(=O)c2ccccc(=O)c2O)c1,-19,8%,-51*,?,-40%
CC(=O)N(Cc1c(C#N)c2ccccc2n1C)c1ccccc1,-8,8%,-1,0%,19%
Cn1nnc2cc(C(=O)NCc3ccc4c(c3)OCO4)ccc21,-1,-5%,10,0%,-5%
Fc1cc(NCc2ccccc2)nc(NCc2ccccc2)n1,-4,0%,-2,2%,23%
COc1ccc2sc(-c3ccc(N(C)C)cc3)c(C#CCCO)c2c1,32*,14%,122,3%,-16%
CCc1nc2c(OCc3ccc(C(F)(F)F)cc3)cccn2c1N(C)C(=O)c1ccc(C)cc1,-14,nt,-66*,nt,nt
COC(=O)c1c(-c2ccc(Cl)cc2)noc1N1CCN(c2ccc(C(C)=O)cc2)CC1,4,12%,nt,nt,nt
COc1ccc(/C=N/OCC(=O)Nc2cc(C)on2)cc1OC,30*,1%,18,0%,0%
